# Test results reported in PubChem BioAssay (EPA / NIEHS).
# Calls of active or inactive are those of the source. The calls were made as follows: active = hit-call score of the fitted dose curve at least 0.9, where 1 is the maximum; inactive = score below 0.9.
# Experiment: ATG_ERE_CIS: Attagene CIS-FACTORIAL HepG2 Assay for Estrogen Response Element (ERE) (AID 2282940)
# Settings: HepG2 ERE cis-reporter, Attagene RNA transcript; actives raise or lower the signal
# Protocol: ATG_CIS is a cell-based, multiplexed-readout assay that uses HepG2, a human liver cell line, with measurements taken at 24 hours after chemical dosing in a 24-well plate.ATG_ERE_CIS is one of 52 assay component(s) measured or calculated from the ATG_CIS assay. It is designed to make measurements of mRNA induction, a form of inducible reporter, as detected with fluorescence intensity signals by Reverse transcription polymerase chain reaction (RT-PCR) and Capillary electrophoresis technology.Data from the assay component ATG_ERE_CIS was analyzed into 1 assay endpoint. This assay endpoint, ATG_ERE_CIS, was analyzed with bidirectional fitting relative to DMSO as the negative control and baseline of activity. Using a type of inducible reporter, measures of mRNA for gain or loss-of-signal activity can be used to understand the reporter gene at the transcription factor-level as they relate to the gene ESR1. Furthermore, this assay endpoint can be referred to as a primary readout, because this assay has produced multiple assay endpoints where this one serves a reporter gene function. To generalize the intended target to other relatable targets, this assay endpoint is annotated to the nuclear receptor intended target family, where the subfamily is steroidal.
# Human liver HepG2 cells are transiently transfected with multiple reporter transcription units (MRTUs) in 6-well plates using FuGene 6 reagent (Roche; 3 ml FuGene/1 mg DNA). The MRTU constructs are regulated by a cis-regulating element (promoter). […] A major difference between the CIS and TRANS system is that in CIS activities of endogenous TFs are measured, whereas the TRANS assay evaluates changes in activities of exogenous, chimeric NR-Gal4 proteins. […] At the end of 24 hour incubation, total RNA was isolated using TriZol reagent (Invitrogen). The isolated RNA is then reverse-transcribed using oligo(dT) primer and Mo-MLV reverse transcriptase (Invitrogen) with DNAse I (Ambion) treatment for 30 min. The one-tenth of the produced cDNA was amplified by PCR using Taq DNA polymerase (Invitrogen) and two reporter sequence-specific primers. The PCR products were fluorescently labeled by primer extension with 6-arboxyfluorescein (6-FAM) 5'-labeled reporter sequence-specific primer (2 min at 95 C, 20 s at 68 C and 10 min at 72 C) and these products were digested with 5U of HpaI (New England Biolabs) for 2h at 37 C. The fragments were purified using Qiaquick PCR columns (Qiagen), analyzed on an ABI 3130xL genetic analyzer (Applied Biosystems) with peak positions identified by using a set of X-rhodamine (ROX)-labeled MapMarker1000 molecular weight standards (BioVentures). The raw capillary electrophoresis data was processed using Attagraph software (Attagene).
SMILES,outcome,AC50
NC(=O)NC(N)=O,inactive,
CC(C)Cc1ccc(C(C)C(=O)O)cc1 (stereo not given),,10.6 µM (active)
CCCCCC#CC(=O)OC,inactive,
CCC(C)COC(=O)CC(C)C (stereo not given),inactive,
Cc1ccccc1S,,20.5 µM (active)
C1COCO1,inactive,
CCOC(=O)C=Cc1ccccc1,inactive,
CC1=CC(O)CC(C)(C)C1 (stereo not given),inactive,
CCC=C(C)C=O,,27.4 µM (active)
CCCCCCCC1CCCC1=O (stereo not given),inactive,
CCC(=O)OCC=Cc1ccccc1,inactive,
Cc1cccc(C)c1,inactive,
CC(O)COCC(C)O (stereo not given),inactive,
c1ccc(Cc2ccccc2)cc1,,100 µM (active)
CCO[Si](CCC#N)(OCC)OCC,inactive,
CC(=O)CC(C)(C)C1CCCCC1,inactive,
Nc1ccc(O)c(N)c1,inactive,
c1ccc2c(c1)-c1ccc3ccc4cccc5cc-2c1c3c45,,0.374 µM (active)
CCCCCCCCCCCCN1CCOCC1,inactive,
C=CC(=O)OCC(CO)(COC(=O)C=C)COC(=O)C=C,inactive,

SMILES,outcome,AC50
CC(C)(C)C1CCC(O)CC1 (stereo not given),,32.8 µM (active)
CCCCCCCCCCCCOCCOS(=O)(=O)O,inactive,
CN(C)c1ccc(C=O)cc1,inactive,
CC(CCO)CC(C)(C)C (stereo not given),inactive,
CCCCCCCCCOS(=O)(=O)O,,5.14 µM (active)
C1CCCNCC1,inactive,
CCCCCCC(C)O (stereo not given),inactive,
CC(C)(C)c1cccc(O)c1,inactive,
O=C(C=Cc1ccccc1)OCCCc1ccccc1,,29.7 µM (active)
c1ccc(Sc2ccccc2)cc1,,63.5 µM (active)
CCCCN(CCO)CCO,inactive,
CCCCCCCCOS(=O)(=O)O,,135 µM (active)
O=S(=O)(O)c1cc(S(=O)(=O)O)c2c(N=Nc3ccccc3)c(O)ccc2c1,inactive,
COc1ccc(C(C)=O)cc1,inactive,
CC/C=C\CCCCO,inactive,
O=C(O)c1cccc(Cl)n1,inactive,
NS(=O)(=O)c1cc(C(=O)O)c(NCc2ccco2)cc1Cl,inactive,
OCCCO,inactive,
O=C(O)c1ccccc1O,inactive,
CCC(CC)CO,inactive,
